Screening results as filed in PubChem.
RecA intein inh – inhibitors of M. tuberculosis RecA intein splicing; 290,000 compounds, 0.75% hits; cell-free RecA intein splicing, fluorescence; AID 2221; inhibition, % (concentration not given with the values); in the data active = inhibition above about 30%;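 note: 0% = vehicle wells and 100% = reference inhibitor control wells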
Target sequence (P9WHJ3 whole entry, looked up): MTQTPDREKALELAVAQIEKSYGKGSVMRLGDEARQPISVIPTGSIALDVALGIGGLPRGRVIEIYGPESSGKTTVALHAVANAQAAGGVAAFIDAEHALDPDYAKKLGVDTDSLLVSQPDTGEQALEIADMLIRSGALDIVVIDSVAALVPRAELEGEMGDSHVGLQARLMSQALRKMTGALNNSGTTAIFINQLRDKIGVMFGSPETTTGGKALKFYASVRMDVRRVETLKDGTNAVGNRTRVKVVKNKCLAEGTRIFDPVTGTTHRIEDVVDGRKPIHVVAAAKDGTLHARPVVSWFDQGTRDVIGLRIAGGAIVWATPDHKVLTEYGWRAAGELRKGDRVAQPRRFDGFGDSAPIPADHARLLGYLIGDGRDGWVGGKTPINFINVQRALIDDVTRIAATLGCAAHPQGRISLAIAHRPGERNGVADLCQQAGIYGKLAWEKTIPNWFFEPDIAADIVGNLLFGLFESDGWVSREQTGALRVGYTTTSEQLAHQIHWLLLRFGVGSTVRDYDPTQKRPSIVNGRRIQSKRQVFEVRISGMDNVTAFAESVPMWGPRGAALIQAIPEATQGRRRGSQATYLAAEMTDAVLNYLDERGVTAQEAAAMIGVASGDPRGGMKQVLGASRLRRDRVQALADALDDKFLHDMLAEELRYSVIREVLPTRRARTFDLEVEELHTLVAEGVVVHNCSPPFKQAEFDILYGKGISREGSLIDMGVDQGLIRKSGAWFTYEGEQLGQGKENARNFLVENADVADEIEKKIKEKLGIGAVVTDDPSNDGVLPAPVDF
BJeLR viability – BJeLR cell viability loss; BJeLR (HRASV12) viability, CellTiter-Glo ATP luminescence, 48 h; inhibition, % (concentration not given with the values); 300,000 compounds, 0.17% hits; in the data active = inhibition above about 50%
Rv3671c inh – inhibits the M. tuberculosis serine protease Rv3671c. P9WHR9. inhibition, % at 5.96 µM. 320,000 compounds, 0.048% hits; in the data active = inhibition above about 38%;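 note: extracellular domain of Rv3671c used as enzyme; 0% = enzyme with DMSO and 100% = no enzyme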
FadD28 binding – blocks FadD28 binding to the bisubstrate probe | fluorescence polarization | inhibition, % at 12.5 µM | 360,000 compounds, 0.22% hits | AID 588549; in the data active = inhibition above about 8.5%, passing the limit was not always enough
Mtb UGM inh – inhibitors of M. tuberculosis UDP-galactopyranose mutase | purified UGM, fluorescence polarization probe displacement | inhibition, % at 10 µM | P9WIQ1 | 320,000 compounds, 0.06% hits; in the data active = inhibition above about 10%, passing the limit was not always enough
PrP 5UTR inh – inhibition of PrP 5' UTR reporter expression | inhibition, % (no concentration beside the values) | cell-based PrP 5' UTR mRNA reporter, plate reader | 340,000 compounds, 0.35% hits; in the data active = inhibition above about 52%; note: 0 = median of the neutral control wells
GFP chromophore – counter-screen GFP chromophore formation inhibition; 2,100 compounds, 83% hits; AID 434968; EC50, µM; cell-free GFP chromophore formation, fluorescence; shares compounds with RecA intein inh; call rule not given here
Starred values were filed as active, the others as inactive; ? = inconclusive; · = no result shown. An excerpt weighted towards active compounds, which were near 1.3% of everything screened.

SMILES	RecA intein inh	BJeLR viability	Rv3671c inh	FadD28 binding	Mtb UGM inh	PrP 5UTR inh	GFP chromophore
O=C(Nc1ccc(S(=O)(=O)NCC2CCCO2)cc1)c1cccc(F)c1 (configuration not stated)	0	-1	-7	0	-2	-29	·
Nc1cc2nn(-c3ccccc3)nc2cc1Cl	63*	-3	·	-1	·	-167	37*
CC(C)(C)c1ccc(S(=O)(=O)NC(=O)C2(C)CCN2C(=O)C2(c3ccc(Cl)cc3)CC2)cc1 (configuration not stated)	·	·	·	3	·	·	·
CC(C)(C)c1cnnn1-c1ccc(C=O)cc1	-2	-4	5	-1	-5	-25	·
COc1ccc(Cc2nc(=S)[nH][nH]2)cc1Br	·	2	11	-3	-3	-22	·
C=CCN=C1NN=C(c2cc(C)n(CCOC)c2C)CS1	3	20	4	0	-1	46	·
COc1ccc(CS(=O)(=O)/C(Cl)=C(/Cl)C(=O)Nc2ccc(OC)nc2)cc1	78*	-29	-12	-4	2	48	9.7*
CCOC(=O)C1=C(O)c2ccccc2C(=O)/C1=C\c1ccc(CC)cc1	49*	15	-76	0	0	-28	5.1*
Cn1cc(C=C(C#N)C#N)c2ccccc21	-1	-14	2	-5	?	-27	·
CC(=O)c1cccc(-c2ccc3c(=O)[nH]c(Nc4ccccc4)cc3c2)c1	94*	15	-119	-2	-2	-12	8.6*
CC(C)(C)c1cc[n+](C2=C([O-])c3ccccc3C(=O)/C2=N\S(=O)(=O)c2cccs2)cc1	78*	-7	-68	0	1	·	0.96*
CCCCCCCN(C(=O)CCl)c1ccccc1C	56*	-3	13	-5	-1	-23	18*
CC(C)Cn1cnc2c(c(-c3ccccc3)c(-c3ccccc3)n2Cc2ccco2)c1=N	19	6	-7	-2	-1	2	·
N/C(=N\OC(=O)c1ccccc1)C(Cc1ccccc1)C(=O)NOC(=O)c1ccccc1 (configuration not stated)	·	·	·	0	·	-6	·
COc1ccc(OC)c(NC(=O)COC(=O)c2ccc(S(=O)(=O)N3CCCCC3)cc2)c1	·	·	·	-4	·	·	·
COc1ccc(C2C(C#N)=C(N)OC3=C2C(=O)CCC3)cc1Cn1nc(C)c([N+](=O)[O-])c1C (configuration not stated)	4	6	-1	-2	0	-6	·
COCC(=O)Nc1ncc(S(=O)(=O)c2ccc([N+](=O)[O-])cc2)s1	-3	-5	5	1	-2	-4	·
CCc1cccc(CC)c1NC(=O)/C(C#N)=C/c1ccccc1C(F)(F)F	31*	1	-15	-4	0	-15	32*
c1ccc(-c2onc(-c3ccco3)c2-c2ccc3[nH]ccc3c2)cc1	7	-12	-30	-8	-1	-18	·
O=[N+]([O-])c1ccc(Oc2cccc(Br)c2)c2ccncc12	53*	-2	1	-1	1	-21	17*
CCCC(=O)N1CCC1(C)C(=O)NCc1ccccc1SC (configuration not stated)	·	·	·	-2	·	·	·
CCOc1ccc(CCNC(=O)C2CC(C)=CCC2C(=O)O)cc1OCC (configuration not stated)	-1	2	2	-1	2	·	·
CC1NC(=O)c2cc3ccccc3cc2-n2c1nc1cc(Cl)ccc1c2=O (configuration not stated)	·	·	·	0	·	·	·
CCNC(=O)N1c2ccc(OCC)cc2C(C)=CC1(C)C	-2	6	-12	0	0	-6	·
CCOC(=O)c1cc2cc3ccccc3cc2[nH]1	44*	·	-14	-2	-2	-71	>38
COc1cccc(NC(=O)CCC2CCN(C(=O)C(OC)c3ccccc3)CC2)c1 (configuration not stated)	·	·	·	-2	·	·	·
Cc1nn(-c2ccccc2)c2c1C1(C(=O)N(C(C)C)c3ccccc31)C(C#N)=C(N)O2 (configuration not stated)	81*	-1	3	-6	-1	-17	12*
CCCn1c(=O)[nH]c(=O)c2c1nc(-c1ccc(OC(F)F)c(OC)c1)n2CCOC	53*	0	-5	-2	1	-7	>38
O=C(CCCCCN1C(=O)c2ccccc2C1=O)Nc1ccccc1	0	5	-3	-1	1	-22	·
CC(C)C[C@H]1C(=O)N2CCC[C@H]2[C@]2(O)O[C@](NC(=O)[C@@H]3C=C4c5cccc6[nH]c(Br)c(c56)CC4N(C)C3)(C(C)C)C(=O)N12 (some centres not stated)	56*	-5	0	-4	0	-19	>38
